AmpC inh detg: AmpC beta-lactamase inhibition with detergent present; AmpC hydrolysis of nitrocefin, absorbance 480 nm, 0.01% Triton; P00811; 370,000 compounds, 0.041% hits; AID 485294; Potency, µM (titrated, usually from 114 µM), for inactives: top-dose activity change, negative = inhibition, actives largely listed as inhibitors;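 note: potency is the fitted concentration of half-maximal effect; 0% = no-compound wells and -100% = no-enzyme wells; nearly all actives have a fitted effect of over 25% in size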
Target sequence (P00811 whole entry, looked up): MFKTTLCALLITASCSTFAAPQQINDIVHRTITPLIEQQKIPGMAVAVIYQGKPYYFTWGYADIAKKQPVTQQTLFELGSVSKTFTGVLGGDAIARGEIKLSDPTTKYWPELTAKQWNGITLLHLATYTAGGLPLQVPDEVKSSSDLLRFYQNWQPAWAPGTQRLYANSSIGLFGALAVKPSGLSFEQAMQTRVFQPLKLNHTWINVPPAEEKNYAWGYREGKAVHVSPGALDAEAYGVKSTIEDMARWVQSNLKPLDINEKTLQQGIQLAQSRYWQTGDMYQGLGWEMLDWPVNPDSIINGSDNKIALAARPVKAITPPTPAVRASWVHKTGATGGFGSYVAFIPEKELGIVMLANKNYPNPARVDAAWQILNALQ
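20 mM phosphate pH 7.0 + 0.01% (detergent screen) or 0.0001% Triton X-100; 5.3 nM AmpC reagent; cpd preinc 15 min RT; nitrocefin (800 uM stock) to start; A480 q20 s × 4 min; Activity was normalised to no-enzyme and no-compound control wells.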
HCMV antiviral: blocks human cytomegalovirus replication; AID 1259415; activity change, negative = inhibition, % at 57.5 µM; 410,000 compounds, 4.5% hits; HFF cells, HCMV-luciferase reporter, 72 h; stronger effect = lower value; in the data active = activity change below about -60%; inconclusive = no clear call, values can overlap the other calls; inactive = above about -39%
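Screen run at 2 compound doses on HFFs infected with reporter HCMV, MOI 1 PFU/cell. Luciferase activity from cell lysates at 72 h post infection gave inhibition relative to buffer-only and Salinomycin wells.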
HCV inhibitor: HCV inhibition. Huh7.5.1 HCVcc-Cre infection, luciferase reporter, 44 h. Potency, µM (top dose mostly 41.8 µM), for the others: at the highest dose activity change, negative = inhibition, actives largely listed as inhibitors. 340,000 compounds, 3.4% hits. AID 651820; note: potency is the fitted concentration of half-maximal effect
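Seed cells (1,000/well) for 4 h; treat with compound and infect with HCVcc-Cre, moi about 0.5. Incubate 44 h, then detect luciferase activity.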
FMDV inh: antivirals against foot and mouth disease virus. FMDV antiviral cell-based qHTS. Potency, µM (series often up to 57.9 µM), without a hit: at the top dose activity change, negative = inhibition, actives largely listed as inhibitors. 410,000 compounds, 1.2% hits. AID 1159524; calls by dose curve; tested in HEK293T cells; note: read-out not given here; potency is the fitted concentration of half-maximal effect; nearly all actives have a fitted effect of over 45% in size
AmpC no deterg: inhibitors of E. coli AmpC beta-lactamase without detergent; AmpC nitrocefin hydrolysis, absorbance 480 nm, 0.0001% Triton; Potency, µM (titrated, usually from 57.1 µM), without a hit: at the top dose activity change, negative = inhibition, usual class: inhibitors; 330,000 compounds, 0.52% hits; AID 485341;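 note: potency is the fitted concentration of half-maximal effect; plate controls were no compound for no effect and no enzyme for full effect; nearly all actives have a fitted effect of over 20% in size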
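AmpC (5.3 nM in the dispensed reagent) in 20 mM phosphate pH 7.0 with 0.01% (detergent screen) or 0.0001% Triton X-100 was preincubated with compounds for 15 min at room temperature. Nitrocefin was then added from an 800 uM solution, and hydrolysis was followed at 480 nm.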
An asterisk follows results filed as active; ? = inconclusive; · = not tested or not shown; + = active, no number; ! = not active in a repeat; [ ] = dose if it differs, or a comment. Most compounds without a hit are left out; they make up all but 7.3% or so of the library. Unless noted, calls come from the whole dose curve; as a rule, active = well fitted curve in the direction sought with a large enough effect; inconclusive = small, poorly fitted or top-dose-only effect, or another doubt; inactive = no such curve, though single readings can be large; an effect the other way counts as inactive or inconclusive. Unless noted, % is set by controls: 0 for no effect and ±100 for the full control effect.

SMILES | AmpC inh detg | HCMV antiviral | HCV inhibitor | FMDV inh | AmpC no deterg
COc1cccc(C(=O)C2CCCN(Cc3cccn3-c3ccccn3)C2)c1 (stereo not drawn) | 5.2% | -63.5* | -25.3% | -25.6% | 48.9%
CCS(=O)(=O)c1nc(S(=O)(=O)c2ccc(Cl)cc2)c(N2CCCC2)s1 | 2.5% | -19.9 | 1.3% | 54.4% | -16.7%
Clc1ccccc1-c1nc(NCCN2CCOCC2)c2ccccc2n1 | · | · | · | 7.0% | ·
COc1ccc(N(Cc2nc3cc(C)c(C)cc3[nH]2)Cc2nc3cc(C)c(C)cc3[nH]2)cc1 | · | 20.3 | · | · | ·
O=C(CCC1N=C2c3ccccc3N=C(SCc3ccccc3Cl)N2C1=O)N1CCN(c2ccccc2)CC1 (stereo not drawn) | 3.4% | -7.2 | · | -0.1% | ·
Cc1cccc(CC(=O)NC2CC(=O)N(c3cccc(F)c3)C2)c1 (stereo not drawn) | -0.8% | 14.0 | · | -0.4% | ·
C=CC[C@H](CC(=O)N(CCO)Cc1ccccc1)C(=O)N[C@@H](COC(=O)[C@@H](CC=C)Cc1ccc(F)cc1)Cc1c[nH]c2ccccc12 | · | 31.6 | 22.4µM* | ? | 64.7%
O=C(N/N=C/c1cc(Cl)ccc1O)c1ccc(Br)cc1 | ? | -101.9* | 3.16µM* | 6.1% | -49.9%
COC(=O)CN1C(C(=O)c2ccccc2)=C(OC(=O)c2ccc(C)cc2)c2ccccc2S1(=O)=O | 0.9% | 0.4 | · | -26.9% | ·
COc1ccc(/C=N/NC(=O)c2ccc(O)cc2)cc1CN1CCCc2ccccc21 | -6.8% | 61.3 | ? | 39.8µM* | -19.5%
COc1cccc(CSc2nc3n(n2)C(CC(C)C)C(C(=O)Nc2ccccc2OC)=C(C)N3)c1 (stereo not drawn) | 1.6% | -69.5* | · | -25.9% | ·
CC(C)Sc1nc(-c2cccs2)nc2cc(Cl)ccc12 | · | -19.4 | · | -21.4% | ·
CCN(CC)C(=O)CN(c1cc2c(cc1OC)oc1ccccc12)S(=O)(=O)c1ccccc1 | -0.8% | 24.2 | 10µM* | 15.6% | ·
Cc1ccccc1Cn1nnc2c(=O)[nH]c(C3CCN(C(=O)c4ccccc4Cl)CC3)nc21 | 1.0% | -21.2 | · | -14.9% | ·
CCOC(=O)C1=C(Nc2ccc(Br)cc2)C(=O)N(CC)C1 | · | -11.9 | · | · | ·
COc1cccc2c1NC1(c3ccccc3)c3ccccc3-n3nncc3CN1C2=O (stereo not drawn) | · | -4.3 | · | · | ·
Cc1ccc(S(=O)(=O)Nc2ccc(NC(=O)c3c(F)c(F)c(F)c(F)c3F)cc2)cc1 | -0.3% | -27.1 | 12.6µM* | -14.2% | ?
Cc1ccc(-n2ncc3c(N4CCCCC4)ncnc32)cc1Cl | -6.9% | -88.6* | · | 25.1µM* | ·
O=C(Nc1cccc(S(=O)(=O)N2CCCCC2)c1)c1ccc2ncsc2c1 | 3.9% | -9.3 | 7.94µM* | -13.7% | -37.6%
COc1ccc(NC(=O)c2ccc(N3CCCC3=O)cc2)cc1Cl | · | 0.4 | ? | 12.8% | -15.9%
COc1ccc(-c2noc(N3CCC(C(=O)Nc4ccc(F)cc4)CC3)n2)cc1 | -6.2% | -30.6 | -2.7% | -22.1% | -27.7%
NS(=O)(=O)c1ccc(NS(=O)(=O)c2ccc(NC(=O)c3ccc(-c4ccccc4)cc3)cc2)cc1 | -12.4% | 12.4 | -16.1% | -22.1% | 11.2µM*
O=C(CSc1nc2ccccc2s1)c1ccc(O)cc1O | -2.7% | 135.9 | -1.8% | 12.3% | 7.08µM*
COCc1ccc(CN2CCCC(C(=O)Nc3ccc(-c4cccc(OC)c4)cc3)C2)o1 (stereo not drawn) | -7.7% | ? | 10µM* | -15.8% | 213.4%
Cc1ccc2c(c1)S/C(=C/c1ccc[n+](C)c1)N2CCO | ? | -76.8* | ? | -14.1% | -18.6%
SMILES | AmpC inh detg | HCMV antiviral | HCV inhibitor | FMDV inh | AmpC no deterg
Cn1c(=O)c2c(nc(SCC(=O)Nc3ccccc3F)n2Cc2ccc(Cl)cc2)n(C)c1=O | -0.9% | 13.7 | · | ? | ·
Cc1ccc(CCNC(=O)c2ccc(Cn3c(=O)c4cccn4c4cccnc43)cc2)cc1 | ? | -60.0* | · | -3.8% | ·
CS(=O)(=O)N1CCc2cc(S(=O)(=O)Nc3ccc4c(c3)OCCO4)ccc21 | 0.4% | -84.4* | ? | -21.1% | -15.2%
Cc1ccc2nc(-c3ccncc3)c(Nc3ccc(C(C)C)cc3)n2c1 | 11.4% | 1.7 | · | ? | ·
Cc1ccc(CNC(=O)C2CCCCN2S(=O)(=O)c2ccc(F)cc2)cc1 (stereo not drawn) | -4.0% | -3.8 | · | -4.7% | ·
CN1C(=O)[C@H](Cc2ccc([N+](=O)[O-])cc2)NC1=S | -3.7% | -72.0* | 1.1% | 4.8% | -17.7%
COc1ccc(-c2coc3c(C(=O)Nc4ccc(OC)nc4)cccc23)c(C)c1 | · | -32.2 | · | ? | ·
Cc1cccc(C(=O)Nc2ccc(N3CCN(C(=O)c4ccco4)CC3)cc2)c1 | ? | -24.6 | -27.0% | 7.0% | -3.1%
COCc1ccc(C(=O)N2CCOc3c(cc(-c4cc(C)c5cccc(OC)c5n4)cc3OC)C2)o1 | · | · | · | -4.6% | ·
O=C(N/N=C/c1ccc[nH]1)c1ccc(COc2cccc3cccnc23)cc1 | 5.9% | -97.1* | 0.794µM* | 8.91µM* | -21.1%[2.29 µM]
COc1cccc(NC(=O)CCc2c(C)nc3nc(CNC(=O)c4cccc(F)c4)nn3c2C)c1 | 2.1% | -24.8 | -5.6% | -21.3% | 125.7%
CCCc1cc2c(=O)c(-c3ccc4c(c3)OCCO4)coc2cc1OC(=O)c1ccco1 | -10.0% | 34.5 | -0.6% | 55.0% | -20.8%
Cc1c(/N=C(\[O-])Nc2ccc(Br)cc2)sn[n+]1C | 10.0% | ? | ? | -40.3% | -19.1%
Cc1cc(C(=O)NC2CCCN(Cc3ccc(Cl)cc3)C2)n(C)n1 (stereo not drawn) | 2.6% | · | ? | -18.1% | 22.2%
O=C(c1cc2nc(-c3ccco3)cc(C(F)(F)F)n2n1)N1CCCc2ccccc21 | -8.3% | -13.0 | 4.5% | ? | 3.0%
CCC(=O)Nc1c(-c2ccccc2Cl)c(=O)c2ccccc2n1CC | 1.6% | 15.9 | 13.5% | -14.1% | -14.9%
COc1ccc(NC(=O)c2cc(-c3ccccc3O)n[nH]2)cc1Cl | 1.1% | -2.4 | -25.4% | 7.3% | -58.3%
COc1ccc(N/N=C(/C(N)=O)C2=NC(C)(C)Cc3ccccc32)cc1 | -1.2% | -91.6* | ? | -19.3% | 1.4%
O=C1Nc2cc(C(=O)NCCCN3CCOCC3)ccc2S/C1=C/c1cccc(Cl)c1 | 0.0% | -23.7 | ? | ? | -2.9%
O=C1/C(=C/c2ccc3c(c2)OCO3)SC(=S)N1CCC(=O)N(CCO)c1ccccc1 | · | -67.6* | · | -22.7% | ·
CN(C)CCCc1cc(C(=O)Nc2ccc(-c3ccncc3)cc2)ccc1O | · | · | · | -13.9% | ·
CC(C)C[C@@H](CN1CCCC1CN1C(=S)NC[C@@H]1Cc1ccc(O)cc1)N1C[C@H](Cc2ccc(O)cc2)N(CC2CCCCCC2)C1=S (stereo partly drawn) | · | -90.5* | ? | ? | ·
COc1ccc(CCNC(=O)c2ccc3c(c2)N(Cc2cccc(Cl)c2)C(=O)CS3)cc1OC | -6.8% | -61.1* | · | -20.7% | ·
COCCNC(=O)c1cnn2c1NC(c1ccco1)CC2C(F)(F)F (stereo not drawn) | -15.1% | -25.5 | 9.5% | 1.5% | -2.9%
